Sfp PPTase inh = Sfp phosphopantetheinyl transferase inhibition; Q9F4F7; Biochemical Sfp PPTase activity, qHTS; Potency, µM, hits mostly inhibitors; hit rate 3.5% among 310,000;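 further: the enzyme is Sfp with the accession as filed and its product quenches rhodamine fluorescence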
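Fluorescence-quenching assay: 15 nM Sfp-PPTase preincubated 15 min at room temperature with compound, then 5 uM rhodamine-CoA and 12.5 uM BHQ-2-labelled YbbR peptide added. Fluorescence (ex 525/em 598 nm) read at start and after 30 min; difference gives rate.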
G9a inh = blocks human histone lysine methyltransferase G9a | hit rate 8.8% among 350,000 | Potency, µM (series often up to 102 µM), most hits filed as inhibitors | G9a H3K9 monomethylation, AlphaScreen, 2 h | Q96KQ7 | AID 504332; further: nearly all actives have a fitted effect of over 75% in size
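AlphaScreen detection with an anti-monomethyl H3K9 antibody quantified product after a 2 h room-temperature reaction containing 500 nM biotinylated H3K9 peptide, 20 µM SAM and 20 nM enzyme, which had been preincubated 15 min with compound.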
BAZ2B inh = inhibitors of human BAZ2B bromodomain; hit rate 4.4% among 360,000; Q9UIF8; Potency, µM (titrated, usually from 114 µM), most hits filed as inhibitors; AlphaScreen BAZ2B-H3K14Ac peptide displacement; further: nearly all actives have a fitted effect of over 60% in size
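Protein-peptide AlphaScreen: BAZ2B 50 nM, b-H3K14Ac 50 nM, 1x PBS pH 7.4 + 0.01% Tween-20. Preincubation 30 min RT; cpd 30 min RT (top 110 uM); beads 20 min RT, light-protected.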
L3MBTL1 inh = blocks human L3MBTL1; hit rate 0.66% among 230,000; AID 485360; Q9Y468; AlphaScreen L3MBTL1–H3K9me1 peptide binding; Potency, µM (titrated, usually from 57.1 µM), hits mostly inhibitors; further: nearly all actives have a fitted effect of over 60% in size
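Displacement of a biotinylated histone H3(1-15) peptide monomethylated at Lys9 (75 nM) from L3MBTL1 (50 nM) was measured by AlphaScreen after a 30 min room-temperature compound incubation; cefsulodin titration served as intraplate control.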
JMJD2A Tudor = inhibitors of human JMJD2A Tudor domain. AID 504339. hit rate 4.4% among 390,000. O75164. Potency, µM (series often up to 114 µM), most hits filed as inhibitors. AlphaScreen JMJD2A-Tudor / H3K4me3 peptide binding; further: nearly all actives have a fitted effect of over 50% in size
HP1b binding inh = blocks HP1-beta chromodomain binding to methylated histone tails; Potency, µM (highest dose often 114 µM), usual class: inhibitors; AlphaScreen HP1-beta / biotin-H3K9me3 peptide binding; P83916; AID 540317; hit rate 0.56% among 390,000; further: nearly all actives have a fitted effect of over 70% in size
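AlphaScreen: HP1-beta (50 nM) preformed 30 min with biotin-H3(1-18)K9me3 peptide (50 nM) in PBS pH 7.4, 0.01% Tween-20. Compound added for 30 min at RT, then streptavidin donor/nickel chelate acceptor beads (10 ug/mL) for 30 min.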
Of the large screens only hits and unclear results are named; the others gave an inactive call. Shown are actives, neighbours in structure and some others; about 12% of the full set was active somewhere. The call rests on the fitted dose curve; in most records, active means well fitted curve in the direction sought with a large enough effect; inconclusive means small, poorly fitted or top-dose-only effect, or another doubt; inactive means no such curve, though single readings can be large; an effect the other way counts as inactive or inconclusive.

COc1ccc(CNC(=O)CN2C(=O)COc3ccccc32)c(OC)c1	none (no result: Sfp PPTase inh, L3MBTL1 inh)
CCc1nnc(SCc2ccc(F)cc2Cl)c2cc3sc(C)cc3n12	JMJD2A Tudor 89.1µM (no result: Sfp PPTase inh, L3MBTL1 inh)
COc1ccc(NC(=O)COc2ccccc2F)cc1S(=O)(=O)N1CCCCC1	none (no result: G9a inh, L3MBTL1 inh)
Cc1ccccc1Nc1nc(CSc2nnc(-c3ccoc3C)n2C)cs1	Sfp PPTase inh 20µM, G9a inh 39.8µM, BAZ2B inh inconclusive
Cc1cc(C=C2C(=O)c3ccccc3C2=O)c(C)n1C	G9a inh 40µM
CC1CCN(C(=S)NC(=O)c2ccc(F)cc2)CC1	none (no result: Sfp PPTase inh, G9a inh, BAZ2B inh)
N#Cc1ccc(C(=O)Nc2cc(S(=O)(=O)N3CCOCC3)ccc2N2CCCC2)cc1	none (no result: Sfp PPTase inh, G9a inh, BAZ2B inh)
CC(O)CNCCNCc1cccs1 (centres undefined)	G9a inh 5.62µM, JMJD2A Tudor inconclusive
CCCN(CC(=O)Nc1ccccc1OC)C(=O)c1ccc2[nH]c3c(c2c1)CC(C)CC3 (centres undefined)	BAZ2B inh inconclusive, JMJD2A Tudor inconclusive, HP1b binding inh inconclusive (no result: Sfp PPTase inh)
CN(C)C1C(=O)C(C(N)=O)=C(O)[C@@]2(O)C(=O)C3=C(O)c4c(O)ccc(Cl)c4C(O)[C@H]3C[C@@H]12 (some centres undefined)	none (no result: BAZ2B inh, L3MBTL1 inh, JMJD2A Tudor, HP1b binding inh)
C/C(Cn1cnc([N+](=O)[O-])n1)=N\NC(=O)c1ccc(F)cc1	G9a inh 20µM
O=c1cc(-c2ccccc2)cc(-c2ccccc2)n1O	BAZ2B inh 35µM, JMJD2A Tudor 50µM (no result: Sfp PPTase inh)
CC/C=C\C/C=C\C/C=C\CCCCCCCCCCCC(=O)O	none (no result: BAZ2B inh, L3MBTL1 inh, JMJD2A Tudor, HP1b binding inh)
C/C=C\C=C\C(=O)N1CC2(CC(c3cccc(NC(=O)CC)c3)=NO2)C[C@H]1C(N)=O (some centres undefined)	Sfp PPTase inh 35µM, G9a inh inconclusive (no result: L3MBTL1 inh)
O=[N+]([O-])c1cc(Br)c2nsnc2c1N1CCOCC1	BAZ2B inh 32µM, L3MBTL1 inh inconclusive, JMJD2A Tudor 40µM, HP1b binding inh 20µM (no result: G9a inh)
Cc1cccc(C)c1NC(=O)C1CCCN1S(=O)(=O)c1cccc2nsnc12 (centres undefined)	none (no result: Sfp PPTase inh, L3MBTL1 inh)
OC(CN1c2ccccc2Sc2ccccc21)Cn1nnc2ccccc21 (centres undefined)	G9a inh 20µM, JMJD2A Tudor inconclusive, HP1b binding inh inconclusive
Cc1cccc(CNC(=O)CN2C(=O)CCn3nc(-c4cn(C)c5ccccc45)cc32)c1	none (no result: Sfp PPTase inh, L3MBTL1 inh)
CCOc1ccc2[nH]c(=O)c(C(c3nnnn3Cc3ccco3)N3CCCC(C)C3)cc2c1 (centres undefined)	Sfp PPTase inh 12.6µM, G9a inh inconclusive, BAZ2B inh inconclusive (no result: L3MBTL1 inh)
COc1ccc(NC2=C(NCCO)C(=O)c3ccccc3C2=O)cc1	G9a inh 14µM, BAZ2B inh 22µM, L3MBTL1 inh inconclusive, JMJD2A Tudor inconclusive, HP1b binding inh 16µM
Cc1ccc(-c2nnn(CC(=O)Nc3nnc(C(C)C)s3)n2)cc1	JMJD2A Tudor 56.2µM
Cc1cccn2c(=O)c(C=O)c(Nc3ccccc3)nc12	G9a inh 45µM (no result: L3MBTL1 inh)
O=C(NCCCn1ccnc1)/C(=C/c1ccco1)NC(=O)c1cccs1	G9a inh inconclusive, BAZ2B inh 79.4µM (no result: L3MBTL1 inh)
Cc1c(C(=O)O)sc2nc(CSc3nnc(-c4ccc(F)cc4)n3C)[nH]c(=O)c12	G9a inh 35µM, BAZ2B inh inconclusive, JMJD2A Tudor inconclusive
CC(=O)OCC(=O)Nc1ccc([N+](=O)[O-])cc1Cl	none
CC(C)(C)NC(=O)C(c1ccco1)N(C(=O)Cn1nnc(-c2ccc(F)cc2)n1)c1cccc(F)c1 (centres undefined)	none
Cc1ccc(S(=O)(=O)C/N=C(/NC(=S)N(c2ccccc2)c2ccccc2)c2ccccc2)cc1	Sfp PPTase inh 32µM, G9a inh 10µM, JMJD2A Tudor inconclusive (no result: L3MBTL1 inh)
CCCCc1nn2c(=O)cc(COC(=O)c3ccc(NC(=O)c4ccccc4Cl)cc3)nc2s1	none (no result: Sfp PPTase inh, L3MBTL1 inh)
CCCCn1nnc(NC(=S)NC(=O)c2cccs2)n1	Sfp PPTase inh inconclusive, G9a inh 10µM, JMJD2A Tudor inconclusive
Cc1ccc(NC(=O)Cn2c(=O)n(Cc3ccccc3)c(=O)c3c2c2cc(C)ccc2n3C)cc1	none (no result: Sfp PPTase inh, L3MBTL1 inh)
Cc1ccc(-c2nc(S(=O)(=O)c3ccc(C)cc3)c(N3CCCCC3)o2)cc1	G9a inh 15.8µM, BAZ2B inh inconclusive (no result: Sfp PPTase inh, L3MBTL1 inh)
CN(c1ccc(OCC(=O)OCC(=O)Nc2ccccc2)cc1)S(=O)(=O)c1cccs1	none
Cc1cccc(-c2nc3c4ccccc4nc(NCCc4ccccc4)n3n2)c1	none (no result: Sfp PPTase inh, L3MBTL1 inh)
COc1cnc(-c2ccccn2)nc1N(C)c1ccccc1	Sfp PPTase inh 50µM, G9a inh inconclusive, BAZ2B inh 20µM, JMJD2A Tudor 25µM (no result: L3MBTL1 inh)
O=C(c1ccccc1)c1cn(Cc2ccc(F)cc2)c2ccccc2c1=O	none (no result: Sfp PPTase inh, L3MBTL1 inh)
CC(C)C[C@@H](CNCC(=O)[C@H](CC(C)C)NC(=O)c1[nH]cnc1C(=O)N[C@@H](C)CN)NC(=O)c1nc[nH]c1C(=O)N[C@@H](CC(C)C)C(=O)O	JMJD2A Tudor 56µM (no result: Sfp PPTase inh, G9a inh, BAZ2B inh, L3MBTL1 inh)
CC1CCC(C(C)C)C(OCC(O)CN2CCCC(C)C2)C1 (centres undefined)	none
Cc1ccc(C(=O)OCC(=O)NCCc2ccc(S(N)(=O)=O)cc2)o1	none (no result: Sfp PPTase inh, G9a inh, BAZ2B inh)
CNC(=S)N=Nc1c(O)[nH]c2ccccc12	Sfp PPTase inh inconclusive

Screening data: PubChem BioAssay, National Center for Advancing Translational Sciences (NCATS)
